# Shn3 inh set2: reduces Shn3 3'UTR luciferase signal in osteoblasts. Clone20 osteoblast Shn3 3'UTR firefly luciferase, 24 h. inhibition, % at 12.5 µM. 360,000 tested, 0.52% active;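 active = mean inhibition of at least 75% with every replicate also reaching 75%; inconclusive = mean inhibition at least 75% but some replicate below; inactive = mean inhibition below 75%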;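 also: 0% = median of neutral control wells and 100% = pilot-screen positive control compound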
# PAX8 reporter: lowers PAX8-driven luciferase in RMG-I cells; RMG-I TPO-luciferase reporter, SteadyGlo, 24 h; inhibition, % at 12.6 µM; 360,000 tested, 1.2% active; AID 652154;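 active = mean replicate inhibition at least 60% with every replicate also reaching 60%; inconclusive = only one of the two criteria is met; inactive = mean below 60% and not all replicates reaching 60%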;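 also: luciferase light reporting Pax8 driven TPO promoter activity; plate controls were median of neutral control wells for no effect and mitoxantrone controls for full effect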
# Glyco luc inh: blocks N-linked glycosylation in D54 reporter cells; D54 ERlucT glycosylation luciferase reporter, 24 h; percent of 100 nM tunicamycin response; reporter increase, % at 12.5 µM; 360,000 tested, 0.23% active; AID 588692;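 active = mean luciferase reporter signal, scaled so untreated is 0 and the glycosylation-blocking control 100, at or above a set limit in every replicate; inconclusive = mean reaches the limit but not every replicate does; inactive = mean below the limit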;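 also: luciferase carries N-glycosylation sites so blocking glycosylation raises the light; 0% = median of neutral control wells and 100% = median of 100 nM tunicamycin wells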
# NSD2 inh: inhibitors of human histone methyltransferase NSD2. AID 743445. O96028. inhibition, % at 12.5 µM. NSD2 peptide methylation, AlphaScreen, 120 min. 310,000 tested, 0.54% active; in the data active = inhibition above about 50%
# LMP1 NFkB inh: Epstein-Barr LMP1 NF-kappaB reporter inhibition. LMP1-induced NF-kappaB luciferase reporter cells, luminescence. inhibition, % at 12.5 µM. 350,000 tested, 0.69% active. AID 504558; in the data active = inhibition above about 41%; inconclusive = no clear call, values can overlap the other calls;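 also: 0% = neutral control wells and 100% = reference inhibitor control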
# Env fusion inh: HIV envelope-mediated fusion inhibition | HeLa-JRFL Env/CEM21 cell fusion, luciferase | inhibition, % at 12.3 µM | 360,000 tested, 1.1% active;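 active = mean replicate inhibition score of at least 50 and every replicate individually at or above 50; inconclusive = only one of the two criteria met; inactive = mean below 50 and not all replicates reaching 50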;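 also: 0% = plate neutral controls and 100% = maraviroc near 300 nM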
# Active calls of the source: *; ? = inconclusive; · = no result given; [ ] = another dose, or the depositor's remark. Only some compounds are listed: those with a hit (about 2.8% of all), similar ones and a draw of the others.
SMILES,Shn3 inh set2,PAX8 reporter,Glyco luc inh,NSD2 inh,LMP1 NFkB inh,Env fusion inh
S=c1[nH]nc(-c2ccccn2)n1/N=C/c1cccc2ccccc12,9,122*,4,-4,-7,·
O=C(N/N=C/c1ccc2ncccc2c1)c1ccco1,-1,13,-18,3,48*,-24
C[C@@H]1CN([C@H](C)CO)C(=O)c2cc(N(C)C)ccc2O[C@@H](C)CCCCO[C@H]1CN(C)S(=O)(=O)c1ccc(F)cc1,·,39,·,·,·,-2[16.7 µM]
COC(=O)C1=C(C)N(Cc2ccccc2)C(=S)N[C@H]1c1ccc(Br)cc1,26,8,-6,·,-3,67*
CCOC(=O)NC1CCc2cc(OC)c(OC)c(OC)c2-c2ccc(SC)c(=O)cc21 (stereo not drawn),-3,83*,4,4,0,-181
Cc1ccc(NC(=S)Nc2cccc(S(=O)(=O)Nc3c(C)n(C)n(-c4ccccc4)c3=O)c2)cc1,-16,-65,-2,0,69*,5
COc1ccc(NC(=O)N(C)C[C@@H]2Oc3ccc(NC(=O)CCN4CCOCC4)cc3CC(=O)N([C@@H](C)CO)C[C@@H]2C)cc1,·,8,·,·,·,·
COc1ccc(CN(C)C[C@H]2Oc3ccc(NC(=O)Cc4cn(C)c5ccccc45)cc3CC(=O)N([C@H](C)CO)C[C@@H]2C)cc1,·,19,·,·,·,·
C[C@H](CO)N1C[C@H](C)[C@@H](CN(C)Cc2ccc(C(F)(F)F)cc2)Oc2c(NC(=O)CCCCCC(=O)Nc3ccccc3N)cccc2C1=O,·,69*,·,·,·,·
CCCCCCCCSC1=CC(=O)C(OC)=C(OC)C1=O,95*,27,-3,2,-3,-10
O=C(CC1CCC1)NC(c1ccccc1)c1ccccc1,4,4,0,-2,-7,5
Oc1c(CN2CCOCC2)cc(COCc2ccccc2)c2cccnc12,90*,66*,-7,0,76*,22
CCN1CCS/C1=C\C=C\C1=[N+](CC)CCS1,75,76*,9,11,30,41
C[C@@H]1CN([C@@H](C)CO)C(=O)Cc2cc(NC(=O)Nc3ccc(F)cc3)ccc2O[C@@H]1CN(C)Cc1ccc2c(c1)OCO2,·,32,·,·,·,·
CCCn1c(=S)[nH]c2cc(C(=O)N3CCCC(C(=O)OCC)C3)ccc2c1=O (stereo not drawn),39,·,-2,·,-18,84*
Cc1cc(C)c2nc3sc(C(=O)N4CCOCC4)c(N)c3cc2c1,7,69*,-14,1,51*,-356
CCOCC(=O)NC1CCc2cc(OC)c(OC)c(OC)c2-c2ccc(SC)c(=O)cc21 (stereo not drawn),2,86*,6,-1,-4,·
C[C@@H]1CN([C@@H](C)CO)C(=O)c2cc(NS(=O)(=O)c3ccc(Cl)cc3)ccc2O[C@@H](C)CCCCO[C@@H]1CN(C)Cc1ccc2c(c1)OCO2,·,71*,·,·,·,-193[16.7 µM]
C#CC[N+](C)(C)CCCCCCCC,12,1,18,·,1,16
COc1ccc(-c2nn(-c3ccccc3)cc2N)cc1,-79,-211,0,63*,-37,-117
COc1cc2c(cc1OC)C(c1cccs1)N(C(=S)NC(C)C)CC2 (stereo not drawn),17,0,45*,-1,-75,-39
O=C(Nc1cccc(S(=O)(=O)NCc2ccco2)c1)c1cc(-c2ccccc2)nc2ccccc12,32,76*,-2,2,13,28
C[C@H](CO)N1C[C@H](C)[C@@H](CN(C)S(=O)(=O)c2ccc(Cl)cc2)OCc2cn(nn2)CCCC1=O,·,·,·,·,·,5[16.7 µM]
S=C(Nc1ccccc1)Nc1ccc(OCc2ccccc2)cc1,5,-14,2,7,-3,-39
COCCNC(=O)CN(C(=O)CCC(=O)Nc1ccccn1)c1ccc(F)c(Cl)c1,-8,·,3,0,87*,·
SMILES,Shn3 inh set2,PAX8 reporter,Glyco luc inh,NSD2 inh,LMP1 NFkB inh,Env fusion inh
Clc1ccc(CN2CCN(c3ncnc4scc(-c5cccs5)c34)CC2)cc1,77,22,-8,0,8,66*
COc1ccc(S(=O)(=O)N(C)C[C@@H]2Oc3ccc(NC(=O)c4ccncc4)cc3CC(=O)N([C@H](C)CO)C[C@H]2C)cc1,·,·,·,·,·,-12[16.7 µM]
CN1/C(=C\C(=O)COC(=O)c2ccc([N+](=O)[O-])o2)C(C)(C)c2ccccc21,-10,-21,1,0,-7,-5
Cc1ccc(S(=O)(=O)Oc2ccccc2-c2ccccc2)cc1,59,29,1,-4,-3,60*
COc1ccc(-c2cn(-c3ccc(C)c(C)c3)c(=S)[nH]2)cc1OC,-13,-7,-2,3,-1,7
CCOc1ccc(N2CC(C(=O)Nc3ccc(S(=O)(=O)N4CCCCC4)cc3)CC2=O)cc1 (stereo not drawn),-16,4,2,-2,-4,67*
Cc1ccc(-c2csc3nnc(SCC(=O)Nc4cccc(C)n4)n23)cc1,55,·,2,-2,1,107*
COc1ccc(C(CCNCc2ccc(N(C)C)cc2)C(C)C)cc1 (stereo not drawn),51,2,-5,14,2,65*
CC(C)(C)n1nnnc1C(c1ccc(Cl)cc1)N(Cc1cccnc1)Cc1ccco1 (stereo not drawn),12,·,-3,0,-5,·
CN1C(=O)c2cc(NC(=O)c3cscn3)ccc2OC[C@H]2O[C@H](CC(=O)NCc3ccc(Cl)c(Cl)c3)CC[C@H]21,·,10,·,·,·,68*[16.7 µM]
C[C@@H]1CN([C@@H](C)CO)C(=O)c2cc(NS(=O)(=O)c3ccccc3)ccc2O[C@@H](C)CCCCO[C@H]1CN(C)Cc1ccc(C(F)(F)F)cc1,·,?,·,·,·,8[16.7 µM]
O=C(NC(c1ccc(F)cc1)c1ccc2ccccc2n1)C1CCN(Cc2ccc3ccccc3n2)CC1 (stereo not drawn),-7,9,-2,-2,·,9
C[C@H]1CN([C@@H](C)CO)C(=O)c2cc(/C=C/c3ccccc3)cnc2O[C@@H]1CN(C)C(=O)Nc1ccc(C(F)(F)F)cc1,·,·,·,·,·,4[16.7 µM]
Cc1cc(C(=O)Nc2cccc3c2O[C@H](CN(C)S(=O)(=O)c2ccc(F)cc2)[C@@H](C)CN([C@H](C)CO)C3=O)n(C)n1,·,·,·,·,·,-29[16.7 µM]
COCCOC(=O)N1C(=O)[C@@]2(c3cc(C#CC4=CCCCC4)ccc31)[C@H](c1ccc(O)cc1)N1[C@H](c3ccccc3)[C@H](c3ccccc3)OC(=O)[C@H]1[C@@H]2C(N)=O,·,-2,·,·,·,16[16.7 µM]
CC1(Cc2cccc(F)c2)C(=O)Nc2ccc(S(=O)(=O)NC3CCCCC3)cc21 (stereo not drawn),-3,7,-3,1,·,58*
COc1ccc(-c2cnc3c(c2)C(=O)N([C@@H](C)CO)C[C@@H](C)[C@@H](CN(C)C)O3)cc1,·,·,·,·,·,-4[16.7 µM]
C[C@H]1CN([C@@H](C)CO)S(=O)(=O)c2ccc(-c3ccccc3F)cc2O[C@@H]1CN(C)C(=O)C1CC1,·,·,·,·,·,20[16.7 µM]
CC(C)NC(=O)N(C)C[C@H]1Oc2c(NC(=O)c3nc4ccccc4s3)cccc2C(=O)N([C@H](C)CO)C[C@@H]1C,·,·,·,·,·,-3[16.7 µM]
CCCc1cc(=O)c2c(O)ccc(OC)c2o1,6,-14,-1,2,55*,19
NNC(=O)c1oc2nc(-c3cccs3)cc(-c3ccco3)c2c1N,-2,7,51*,1,-49,-9
Cc1ccc(S(=O)(=O)N(C)C[C@H]2OCCCC[C@@H](C)Oc3ccc(NS(=O)(=O)c4ccc(Cl)cc4)cc3C(=O)N([C@@H](C)CO)C[C@H]2C)cc1,·,73*,·,·,·,-49[16.7 µM]

# Screening data from PubChem BioAssay.
